{"source": "ChEMBL document CHEMBL3988442", "about": "“University of Dundee, Small-Polar-MMV Screening Library” (2021)", "note": "Out of some 69,000 compounds screened, about 950 (1.4%) showed an effect of 50% or more. The sample holds strong results, similar compounds and a random draw of the others, so the mix is not that of the screen.", "data": [{"test_system": "Mycobacterium tuberculosis", "experiment": "Cornell M. t heat shock assay; note: in the data most compounds retested in dose-response had high values", "type": "functional, organism-based", "design": "dose or concentration left out as unconfirmed", "units": {"Percent Effect": "%"}, "values": [{"smiles": "CCCN1CCN(C(=O)Cn2nc(C(F)(F)F)c(Br)c2C2CC2)CC1", "Percent Effect": -16.27}, {"smiles": "O=C(NCc1csc(Br)c1)c1ccncc1", "Percent Effect": 14.96}, {"smiles": "CCc1cnc(N)nc1NC(C)c1ccc(C)c(C)c1", "note": "(stereo not given)", "Percent Effect": 51.29}, {"smiles": "CC(=O)N1CCN(c2cncc(C3CCNCC3)n2)CC1.Cl", "Percent Effect": -8.785}, {"smiles": "Cc1nc2c(Nc3ccc(C#N)cc3)nc(N)nc2n1C", "Percent Effect": 5.734}, {"smiles": "Cl.O=C1CC2(CCNCC2)C(=O)N1Cc1ccc(F)cc1", "Percent Effect": -13.65}, {"smiles": "CCS(=O)(=O)Nc1cnn(Cc2cccc(C)c2)c1", "Percent Effect": -6.735}, {"smiles": "CC(C)CC(NC(=O)c1ccco1)c1nnc2ccccn12", "note": "(stereo not given)", "Percent Effect": 66.07}, {"smiles": "c1nnc(Nc2cncc(C3CCCN3CC3CC3)n2)s1", "note": "(stereo not given)", "Percent Effect": 103.4}, {"smiles": "O=C(O)C(F)(F)F.c1csc(CN2Cc3nccn3CC(Cn3cncn3)C2)c1", "note": "(stereo not given)", "Percent Effect": -12.15}, {"smiles": "COc1ncc(CN(CCN(C)C)Cc2ccc(C)s2)cn1", "Percent Effect": -3.645}, {"smiles": "CNC(=O)C1Cn2ccnc2C2(CCN(Cc3nccs3)CC2)O1.O=C(O)C(F)(F)F.O=C(O)C(F)(F)F", "note": "(stereo not given)", "Percent Effect": -22.49}, {"smiles": "COCCN(C)C1COC2(CCN(Cc3cccc(F)c3)CC2)C1.O=C(O)C(F)(F)F.O=C(O)C(F)(F)F", "note": "(stereo not given)", "Percent Effect": -38.12}, {"smiles": "C[C@H]1CN(c2ccccn2)C[C@@]12CCN(Cc1cccnc1)C2=O.O=C(O)C(F)(F)F.O=C(O)C(F)(F)F", "Percent Effect": -8.389}, {"smiles": "OC1CCN(C2CCN(c3ccc(Cn4ccnc4)cn3)CC2)CC1", "Percent Effect": 13.23}, {"smiles": "Cc1ccc(CN2CCC3(CCC(C(=O)N(C)C)O3)CC2)o1.O=C(O)C(F)(F)F", "note": "(stereo not given)", "Percent Effect": -7.412}, {"smiles": "Cc1cnn(CC2CN(CCS(=O)(=O)C(F)(F)F)CCO2)c1", "note": "(stereo not given)", "Percent Effect": 85.56}, {"smiles": "c1cc(-c2cncnc2)cc(-c2ccn(CC3CCNC3)n2)c1", "note": "(stereo not given)", "Percent Effect": 8.343}, {"smiles": "CCOC(=O)N1CC2(CCNCC2)c2cc(Cl)ccc21.Cl", "Percent Effect": -1.259}, {"smiles": "Cc1ncc2c(n1)C1(CCN(C(=O)C3CC3)CC1)OCC2.Cl", "Percent Effect": 6.327}, {"smiles": "COc1cc(CN2CC(=O)N(c3ccc(C)cc3)CC2C)cc(OC)c1", "note": "(stereo not given)", "Percent Effect": 23.62}, {"smiles": "CCn1ccnc1CNCC(c1ccc(C)s1)N1CCOCC1", "note": "(stereo not given)", "Percent Effect": -18.67}, {"smiles": "COc1ccc2nc(C)c(C(=O)NCCN3CCS(=O)(=O)CC3)cc2c1", "Percent Effect": 0.03382}, {"smiles": "Cl.O=C(CN1CCCC1=O)N1CCC(O)(Cn2ccc3ccncc32)CC1", "Percent Effect": 9.776}, {"smiles": "Cc1[nH]c2ccccc2c1CCNc1ncnc2c1CCNCC2", "Percent Effect": 1.152}, {"smiles": "CN(C)Cc1cc(=O)n2c(n1)CN(S(=O)(=O)C1CC1)CCC2.O=C(O)C(F)(F)F", "Percent Effect": 14.69}, {"smiles": "CC(=O)N1CCC2(CC1)CNc1c(F)cccc12.Cl", "Percent Effect": 12.35}, {"smiles": "COC[C@@H]1CCC[C@]12CN(Cc1ccco1)CCO2.O=C(O)C(F)(F)F", "Percent Effect": -13.34}, {"smiles": "Cc1nn(C)c2c(=O)n(CC(=O)NCc3ccccc3Cl)ccc12", "Percent Effect": -7.047}, {"smiles": "O=C(c1ccon1)N1CCc2ncnc(NCc3ccccn3)c2CC1", "Percent Effect": 76.86}, {"smiles": "CCn1cc(NC(=O)c2cccc(CN3C[C@@H](C)O[C@@H](C)C3)c2)nn1", "Percent Effect": 87.48}, {"smiles": "COc1ccc(OC)c(CN(Cc2ccco2)Cc2[nH]cnc2C)c1.O=C(O)CC(O)(CC(=O)O)C(=O)O", "Percent Effect": -22.22}, {"smiles": "CCc1nnc2n1CCN(Cc1ncc(-c3ccccc3)o1)C2", "Percent Effect": 76.57}, {"smiles": "COCc1nn(C(C)C)c2c1CCN(Cc1ccoc1)C2.O=C(O)C(F)(F)F", "Percent Effect": -50.08}, {"smiles": "Nc1ncc(-c2ccc(NC(=O)[C@@H]3CCCCN3)cc2)cn1", "Percent Effect": -9.095}, {"smiles": "CC(C)c1nn(C)c(Cl)c1CNCc1ccc2c(c1)OCO2.Cl", "Percent Effect": 15.25}, {"smiles": "O=C(O)C(F)(F)F.O=C(c1ccco1)N1CCO[C@@H]2CN(Cc3nccs3)CC[C@@H]2C1", "Percent Effect": 4.898}, {"smiles": "O=C(O)C(F)(F)F.c1ccc(N2CCCC3(CCN(Cc4cccs4)C3)C2)nc1", "note": "(stereo not given)", "Percent Effect": -4.42}, {"smiles": "Cc1cnn(CC2CCCN2CC(=O)Nc2cc(C)nn2C)c1", "note": "(stereo not given)", "Percent Effect": 19.4}, {"smiles": "O=C(Nc1ccccc1)c1ccc2c(c1)C1(CCCCC1)CN2.O=C(O)C(F)(F)F", "Percent Effect": 67.01}, {"smiles": "O=C(O)c1cc(/C=C/c2cccc3ccccc23)ncn1", "Percent Effect": -14.83}, {"smiles": "O=C1CSc2ccccc2N1CC(=O)N1CCCCC1c1nccs1", "note": "(stereo not given)", "Percent Effect": 95.25}, {"smiles": "Cc1noc([C@@H]2C[C@H](NC(=O)Nc3ccccc3)CN2C)n1", "Percent Effect": -29.39}, {"smiles": "Cc1noc(C)c1CN1CCO[C@H]2CN(Cc3cncn3C)C[C@H]21.O=C(O)C(F)(F)F.O=C(O)C(F)(F)F", "Percent Effect": -21.37}, {"smiles": "O=C(NC1CC1)c1cnc(-c2noc3cc(N4CCCCC4)ccc23)s1", "Percent Effect": -8.735}, {"smiles": "CCC(CN1CCN(C)CC1)NC(=O)C1(c2cccc(F)c2)CC1.O=C(O)CC(O)(CC(=O)O)C(=O)O", "note": "(stereo not given)", "Percent Effect": 1.881}, {"smiles": "CC1(C)CC(N2Cc3nc(N4CCCC4)ncc3C2=O)CC(C)(C)N1", "Percent Effect": 8.213}, {"smiles": "CC(=O)N1N=C(c2ccccc2)OC1C(=O)NCCN(C(C)C)C(C)C", "note": "(stereo not given)", "Percent Effect": 73.05}, {"smiles": "Cc1ccc2nc(C3CCN(CC4CC4)CC3)nn2c1.O=C(O)C(F)(F)F", "Percent Effect": -35.41}, {"smiles": "CN1CCCC(c2cccc(-c3cccc(Cl)c3)n2)C1", "note": "(stereo not given)", "Percent Effect": -13.07}, {"smiles": "COc1cccc(CN2CCCC2c2cncc(Nc3nncs3)n2)c1", "note": "(stereo not given)", "Percent Effect": 104.6}, {"smiles": "Cc1cnccc1-c1cnn(CCNC(=O)c2ccncc2)c1C1CC1.Cl", "Percent Effect": -0.5476}, {"smiles": "Cc1cc(Cc2ccccc2)cc(C2CCCNC2)n1", "note": "(stereo not given)", "Percent Effect": -1.453}, {"smiles": "Cc1cccc(CN2C[C@@H]3CN(C(=O)c4cnccn4)C[C@@H]3C2=O)n1.O=C(O)C(F)(F)F", "Percent Effect": -21.43}, {"smiles": "CC(C)Oc1cccc(CNC(Cc2ccsc2)c2nccs2)c1.Cl", "note": "(stereo not given)", "Percent Effect": 2.523}, {"smiles": "CC(=O)Nc1nc(C(=O)N2CCCC(c3cc(C)[nH]n3)C2)cs1", "note": "(stereo not given)", "Percent Effect": -17.82}, {"smiles": "COc1ccc(CN(C)[C@@H]2COC[C@H]2c2ccc(F)cc2)cc1.O=C(O)CC(O)(CC(=O)O)C(=O)O", "Percent Effect": -8.721}, {"smiles": "CCn1nc(C)cc1C(=O)N1C[C@H]2CCC[C@@]2(COc2ccccn2)C1.O=C(O)C(F)(F)F", "Percent Effect": -22.73}, {"smiles": "C[C@H]1CN(C(=O)c2ccoc2)C[C@@]12CCN(CCN(C)C)C2=O.O=C(O)C(F)(F)F", "Percent Effect": -17.94}, {"smiles": "COCCN1CCc2c(c(COc3cccnc3)nn2C)C1.O=C(O)C(F)(F)F.O=C(O)C(F)(F)F", "Percent Effect": 5.842}, {"smiles": "O=C(NCCn1ccnc1)c1cccc(Br)c1", "Percent Effect": 24.48}, {"smiles": "O=C(Nc1ccccc1)[C@H]1C[C@@H]2CN(S(=O)(=O)C3CC3)C[C@H]1O2", "Percent Effect": 2.732}, {"smiles": "CCOC1COC2(CCN(C(=O)c3cccc(C)n3)CC2)C1.O=C(O)C(F)(F)F", "note": "(stereo not given)", "Percent Effect": 18.32}, {"smiles": "Cc1cccnc1CN1CC[C@H](Oc2cccc(F)c2)[C@@](C)(O)C1", "Percent Effect": 104.4}, {"smiles": "Cc1cc(C)nc(N2CCCC(C(=O)Nc3n[nH]c(C(C)C)n3)C2)n1", "note": "(stereo not given)", "Percent Effect": 13.11}, {"smiles": "CCC1CN(C(=O)c2ccc(=O)[nH]n2)CCC(=O)N1Cc1ccccc1", "note": "(stereo not given)", "Percent Effect": 3.349}, {"smiles": "COc1nccnc1N1C[C@@H]2CC[C@H](C1)N(CC=C(C)C)C2=O", "Percent Effect": -19.62}, {"smiles": "CNC(=O)CNCc1c[nH]nc1-c1cc2ccccc2o1.Cl", "Percent Effect": 4.817}, {"smiles": "CC(C)Nc1cc(N2CCC(n3cc(C4CC4)nn3)CC2)ncn1", "Percent Effect": -24.54}, {"smiles": "O=C(N1CCCO1)[C@@]12CCO[C@@H]1CCN(Cc1cccs1)C2.O=C(O)C(F)(F)F", "Percent Effect": -21.11}, {"smiles": "Cn1cc(C2CCCN2CCc2nc3ccccc3c(=O)[nH]2)cn1", "note": "(stereo not given)", "Percent Effect": 2.636}, {"smiles": "CCCS(=O)(=O)N1C[C@@H](OCc2ccncc2)[C@H]2OCCC[C@H]21.O=C(O)C(F)(F)F", "Percent Effect": -14.14}, {"smiles": "O=C(C1CC1)N1CC[C@@H]2[C@H](CC1)N(Cc1cccnc1)CCS2(=O)=O.O=C(O)C(F)(F)F.O=C(O)C(F)(F)F", "Percent Effect": -20.85}, {"smiles": "CCc1noc(CS(=O)(=O)Cc2ccccc2C)n1", "Percent Effect": 31.56}, {"smiles": "COC[C@H]1CCCN1c1nccc(-c2cnn(-c3ccccc3C)c2)n1", "Percent Effect": 57.5}, {"smiles": "O=C(O)C(F)(F)F.c1coc(CN2CCC3(CC2)COC(COCC2CC2)C3)c1", "note": "(stereo not given)", "Percent Effect": -19.69}, {"smiles": "CC(=O)N[C@@H]1CN(C(=O)c2cccc(C(F)(F)F)c2)C[C@H]1O", "Percent Effect": -5.977}, {"smiles": "Cc1cc2cc(C(=O)N3CC[C@H](O)[C@]4(CCCO4)C3)ccc2o1", "Percent Effect": -15.2}, {"smiles": "Clc1cc(CN2CCCN3CCCC3C2)c2ncccc2c1", "note": "(stereo not given)", "Percent Effect": 99}, {"smiles": "Cc1cc(CN(C)CCC(O)c2ccccc2)no1", "note": "(stereo not given)", "Percent Effect": 50.59}, {"smiles": "c1ncn(CC2CCCN2Cc2cn3ccsc3n2)n1", "note": "(stereo not given)", "Percent Effect": -23.29}, {"smiles": "CC(C)CN1C(=O)C2(CCN(Cc3cccs3)C2)c2ccccc21.O=C(O)C(F)(F)F", "note": "(stereo not given)", "Percent Effect": 9.511}, {"smiles": "Cc1nccc(C2CCCCN2Cc2ccccc2)n1", "note": "(stereo not given)", "Percent Effect": -13.8}, {"smiles": "CCCc1noc(CN2CCCC2c2ccsc2)n1", "note": "(stereo not given)", "Percent Effect": 4.131}, {"smiles": "Cl.NC(=O)CCc1cccc(C2CCNCC2)n1", "Percent Effect": 3.085}, {"smiles": "O=C(O)C(F)(F)F.c1csc(CN2CCc3nnc(COc4cncnc4)n3CC2)c1", "Percent Effect": -24.48}, {"smiles": "CN(C)C(C(=O)Nc1nccs1)c1c(F)cccc1Cl", "note": "(stereo not given)", "Percent Effect": 71.6}, {"smiles": "Cc1nc(C)n(CC2CCCN2Cc2cn3ccccc3n2)n1", "note": "(stereo not given)", "Percent Effect": -6.655}, {"smiles": "CCn1ccc(NC(=O)CN2C(=O)CC(C)(C)c3ccccc32)n1", "Percent Effect": 2.312}, {"smiles": "COc1ccc(CN2Cc3nnn(C)c3C(COCCN(C)C)C2)cc1.O=C(O)C(F)(F)F.O=C(O)C(F)(F)F", "note": "(stereo not given)", "Percent Effect": -24.51}]}]}
